Shown are actives, neighbours in structure and some others; about 19% of the full set was active somewhere.
DT40 TDP1 no CPT: qHTS for Inhibitors of human tyrosyl-DNA phosphodiesterase 1 (TDP1): qHTS in cells in absence of CPT | DT40 Tdp1-/- hTDP1 cells, no CPT, ATP luminescence, 48 h | 15% of 420,000 active | Potency, µM (titrated, usually from 46.2 µM), for the others: at the top dose activity change, negative = growth inhibition, actives largely listed as inhibitors; also: potency is read from the fitted curve at half-maximal effect; nearly all actives have a fitted effect of over 55% in size
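Stably hTDP1-transfected Tdp1-null chicken DT40 cells were treated with library compounds minus camptothecin and grown for at least 48 hr at 37 °C, after which cellular ATP was quantified by luminescence.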
HT1080 IDH1KD tx: qHTS for induction of synthetic lethality in tumor cells producing 2HG: qHTS for the HT-1080-IDH1KD cell line; HT-1080 IDH1 knockdown viability, ATP luminescence, 48 h; AID 686971, 2013; Potency, µM (titrated, usually from 46.1 µM), for the others: at the top dose activity, negative = toxicity, usual class: cytotoxic; 2% of 360,000 active;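 also: potency is read from the fitted curve at half-maximal effect; 0% = DMSO wells and -100% = cell-free medium wells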
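CellTiter-Glo luminescence after 48 h compound exposure at 37 degrees C of IDH1-knockdown HT-1080 cells in 5% FBS RPMI. %Activity scaled between DMSO wells and cell-free media wells, with curves fitted and assigned curve classes.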
HT1080NT lethal: qHTS for induction of synthetic lethality in tumor cells producing 2HG: qHTS for the HT-1080-NT fibrosarcoma cell line | HT-1080-NT fibrosarcoma viability, CellTiter-Glo ATP luminescence, 48 h | Potency, µM (doses to about 46.1 µM), without a hit: at the top dose activity, negative = less viability, most hits filed as cytotoxic | 1.6% of 360,000 active | AID 686970, 2013;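 also: NT is the 2HG producing partner of a matched IDH1 knockdown line; potency is read from the fitted curve at half-maximal effect; 0% = DMSO-treated cells and -100% = media-only wells without cells; nearly all actives have a fitted effect of over 55% in size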
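Viability of the 2HG-overproducing fibrosarcoma line after 48 hours of compound exposure at 37 degrees C was determined by luminescence with CellTiter-Glo, and concentration-effect curves were then fitted and categorized.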
IL1B secr inh: qHTS for Inhibitors of Inflammasome Signaling: IL-1-beta AlphaLISA Primary Screen | THP-1 LPS/ATP IL-1B secretion, AlphaLISA, 16 h; hits give low values | activity change, % at 57.5 µM | 4.7% of 360,000 active | AID 743279, 2014; in the data active = activity change below about -50%; inconclusive = mostly about -30% to -49%
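Secreted IL-1B measured by AlphaLISA bead assay after 16 h compound exposure of THP-1 cells; compounds (final up to 57.5 uM) added 1 h before LPS (250 ng/mL) and ATP (1.25 mM) stimulation; lower signal means less secretion.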
DT40 TDP1 CPT: qHTS for Inhibitors of human tyrosyl-DNA phosphodiesterase 1 (TDP1): qHTS in cells in presence of CPT; chicken DT40 Tdp1-/-;hTDP1 cells + 20 nM CPT, ATP luminescence, 48 h; Potency, µM (doses to about 46.2 µM), for the others: at the top dose activity change, negative = growth inhibition, most hits filed as inhibitors; 12% of 420,000 active; also: potency is read from the fitted curve at half-maximal effect; nearly all actives have a fitted effect of over 55% in size
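Chicken DT40 Tdp1-/- cells stably complemented with human TDP1 were seeded at 400 cells/well in medium containing 20 nM camptothecin, exposed to pin-transferred compounds, and grown at 37 °C for at least 48 hr. Viability was read as ATP luminescence.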
Numbers without * were called inactive; ? = inconclusive; . = not tested or not shown; [ ] = remark or other dose. Unless noted, calls follow the shape of the dose curve; as a rule, active = well fitted curve in the direction sought with a large enough effect; inconclusive = small, poorly fitted or top-dose-only effect, or another doubt; inactive = no such curve, though single readings can be large; an effect the other way counts as inactive or inconclusive. Unless noted, % is scaled to controls: 0 for no effect and ±100 for the full control effect.

SMILES	DT40 TDP1 no CPT	HT1080 IDH1KD tx	HT1080NT lethal	IL1B secr inh	DT40 TDP1 CPT
O=C(C=Cc1ccco1)c1cc(Cl)ccc1O	?	7.0%	-1.0%	-90.7*	?
CNc1ccc(C2(O)C(=O)c3ccccc3C2=O)cc1	-17.6%	10.0%	0.1%	17.3	-4.0%
Cc1ccc(N(CCC(=O)O)S(=O)(=O)c2ccccc2)cc1	-8.1%	6.9%	2.4%	0.0	-11.3%
CCSc1ncc(Cl)c(C(=O)N(Cc2ccccc2)c2ccc(OC)cc2)n1	5.8µM*	.	.	.	?
O=C(c1ccc(COc2ccc(Cl)cc2)o1)N1CCN(Cc2ccc3c(c2)OCO3)CC1	11.2µM*	-21.6%	-26.9%	-75.9*	?
COc1ccc(C2=NN(C(=O)CN3CCCC3)C(c3ccc(OC)cc3)C2)cc1 (centres undefined)	-28.7%	-5.0%	-1.5%	-62.3*	-12.6%
CCC1=C(OC(=O)c2ccccc2)C(C)(C)C(c2ccccc2)OC1=O (centres undefined)	23.1µM*	12.0%	16.9%	15.3	?
CCCOc1cccn2c(N(C=O)Cc3ccc(OC)cc3)c(CC)nc12	?	2.3%	1.0%	8.8	16.4µM*
NS(=O)(=O)c1cccc(NC(=O)CSc2n[nH]c(-c3ccccc3Br)n2)c1	-9.8%	-2.7%	-1.6%	4.9	-24.2%
CCCCOc1ccc(C(=O)N(Cc2ccco2)Cc2ccco2)cc1	20.6µM*	.	.	.	?
CC1=C(C(=O)Nc2ccccc2C(=O)N2CCN(c3ccccc3)CC2)SCCO1	18.4µM*	12.2%	-1.3%	14.6	?
COc1ccc(-n2c(SCC(=O)Nc3cc(C)on3)nc3c(c2=O)SC(C)C3)cc1 (centres undefined)	?	-7.3%	-0.9%	-25.5	-2.0%
COc1ccc(Cl)cc1NC(=O)C(C)n1nnc2sc3c(c2c1=O)CCCC3 (centres undefined)	13µM*	.	.	.	20.6µM*
O=C(Nc1nc2ccccc2[nH]1)c1ccccc1O	13.9%	-8.1%	-16.8%	22.8	-14.3%
N#Cc1ccc(CN2CC[C@@]3(CCCN(C(=O)c4cnccn4)C3)C2)cc1	-4.9%	.	.	.	1.4%
COc1ccc(CNC(=O)Cc2c(C(=O)O)c(C)cn2C)cc1	3.3%	.	.	.	-0.4%
Cc1c(NC(=O)c2cccs2)c(=O)n(-c2ccccc2)n1C	-4.9%	14.8%	10.0%	-12.1	6.3%
CC(C)n1c(CN(C)Cc2ccccc2)nc2c1c(=O)n(C)c(=O)n2C	0.411µM*	?	-9.2%	3.4	0.731µM*
C=C1C(O)[C@@H]2O[C@]3(CC[C@H](/C=C/C(C)[C@@H]4CC(C)=CC5(O[C@H](C[C@@](C)(O)CO)CCC5O)O4)O3)CC[C@H]2O[C@@H]1C(O)CC(C)[C@H]1OC2(CCCCO2)CCC1C (some centres undefined)	3.26µM*	0.82µM*	1.16µM*	-100.4*	1.46µM*
CC(C)NC(=S)N/N=C/C1=CCC2CC1C2(C)C (centres undefined)	?	3.2%	14.1%	15.3	?
CC(C)N1C(=O)C(Cc2nc3ccccc3c(=O)n2-c2ccccc2)c2ccccc21 (centres undefined)	-20.8%	-5.5%	-6.9%	-0.9	?
CCS(=O)(=O)NC(C)C(c1cccs1)N1CCN(c2ccc(OC)cc2)CC1 (centres undefined)	23.1µM*	15.3%	-3.6%	1.7	20.6µM*
Cn1nnnc1SCCNCc1ccccc1OCc1ccc(F)cc1	-11.3%	0.3%	-2.6%	32.0	-7.3%
Cc1ccc(Cn2c(=N)c(C(=O)NCc3ccco3)cc3c(=O)n4ccccc4nc32)cc1	11.2µM*	-6.0%	-9.5%	-7.6	11.2µM*
CCN(CC)S(=O)(=O)c1ccc(N2CCOCC2)c(NC(=O)c2sccc2C)c1	18.4µM*	14.5%	-0.7%	?	?
SMILES	DT40 TDP1 no CPT	HT1080 IDH1KD tx	HT1080NT lethal	IL1B secr inh	DT40 TDP1 CPT
Cc1ccc(S(=O)(=O)N2CCC(=O)N(C(COCc3cccc(Cl)c3)Cc3ccccc3)CC2)cc1 (centres undefined)	18.4µM*	-8.0%	-0.1%	10.0	-90.9%
COc1ccc(OC)c(CNn2c(-c3ccccc3F)nc3ccccc3c2=O)c1	18.4µM*	-12.6%	-4.1%	-1.0	?
CCCN(CCC)CCCNC(=O)Cn1cnc2onc(-c3ccc(F)cc3)c2c1=O	-24.6%	.	.	.	-14.4%
Cc1cnc(CNc2cc(-c3ccccc3C(F)(F)F)ncn2)cn1	3.7%	.	.	.	3.7%
COc1ccc([C@H]2CC(=O)C=C(c3cccc4c3Oc3ccccc3S4)C2)cc1OC	13µM*	-13.4%	-17.4%	-4.9	16.4µM*
O=C(Nc1ccccc1N1CCCCC1)c1ccc(Cl)c([N+](=O)[O-])c1	18.4µM*	?	?	.	?
CCOc1ncccc1C(=O)NNC(=O)c1cccc(S(=O)(=O)Nc2ccc(OC)cc2)c1	-29.5%	-9.2%	-3.9%	12.4	?
CCN(C[C@H]1N[C@@](CC)(C(=O)OC)[C@H]2C(=O)N(C)C(=O)[C@@H]12)C(=O)c1ccc(C(C)(C)C)cc1	?	2.2%	6.1%	11.3	9.9%
O=C(NC(=S)N1CCN(c2ccc([N+](=O)[O-])cc2)CC1)c1ccc(F)cc1	25.9µM*	-7.3%	-11.6%	16.5	?
CCCCCCCCCCCCC/C=C\[C@@H](O)[C@H](CO)NC(C)=O	?	.	.	.	15.2%
CC(=O)N1c2ccc(S(=O)(=O)N3CCCC(C(=O)NCc4ccccc4Cl)C3)cc2CC1C (centres undefined)	-11.2%	-15.8%	-2.8%	-55.1*	?
CCOC(=O)/C(C#N)=N/Nc1c(C)n(C)n(-c2ccccc2)c1=O	16.4µM*	-8.1%	-25.5%	0.2	16.4µM*
CCn1c(CNc2nc3ccccc3n2C(C)C)nc2ccccc21	10.3µM*	-3.7%	-11.5%	-28.2	14.6µM*
COc1ccc(-c2ccc(OC)c([C@H]3[C@H]4C=CC[C@@H](C)[C@@H]4C(=O)N3Cc3ccccc3)c2)cc1C	10.3µM*	8.3%	16.3%	26.4	?
CCc1ccc2c(CN3CCc4ccccc43)cc(=O)oc2c1	?	-3.7%	-7.1%	-11.7	?
Cc1cccc(NC(=O)c2cc3c(=O)n4cccc(C)c4nc3s2)c1C	2.31µM*	.	.	.	1.84µM*
N#CC(C#N)=NNc1ccc(S(=O)(=O)N2CCCCC2)cc1	16.4µM*	-9.4%	-3.7%	9.4	?
